Only some compounds are listed: those with a hit (about 12% of all), similar ones and a draw of the others.
FMDV inh: High Throughput Screening for Foot and Mouth Disease Virus Antivirals. Potency, µM (doses to about 57.9 µM), usual class: inhibitors. 410,000 compounds, 1.2% hits. AID 1159524, 2015. FMDV antiviral cell-based qHTS; calls by dose curve; tested in HEK293T cells; further: read-out not given here; nearly all actives have a fitted effect of over 45% in size
Sm TGR block: qHTS Assay for the Inhibitors of Schistosoma Mansoni Peroxiredoxins. Schistosoma mansoni thioredoxin glutathione reductase (TGR), Q962Y6. purified TGR, DTNB reduction, TNB absorbance 405 nm. Potency, µM (highest dose often 114 µM), hits mostly inhibitors. 360,000 compounds, 3% hits. AID 485364, 2010; active means well fitted inhibition curve with a large enough effect; inconclusive means small, poorly fitted or top-dose-only effect; inactive means no such curve, though single readings can be large or run the other way; further: nearly all actives have a fitted effect of over 60% in size
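TGR 20 nM + NADPH 100 uM (dispensed conc.), cpd preinc 15 min RT; start with NADPH (500 uM addition) then DTNB (15 mM addition). Kinetic TNB absorbance, 405 nm filter. Four-parameter Hill fit across titration.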
CHX counter: Cycloheximide Counterscreen for Small Molecule Inhibitors of Shiga Toxin. 300,000 compounds, 12% hits. max response, %. cell reporter, cycloheximide protein synthesis inhibition counterscreen; in the data active means max response mostly above about 13%, no sharp cut-off; inactive means mostly below about 14%; further: read at 38.3 µM for the half of the compounds with a filed dose
Shiga toxin inh: A qHTS for Small Molecule Inhibitors of Shiga Toxin | Vero cells, Shiga toxin protein synthesis inhibition reporter | inhibition, % at 38.7 µM | 290,000 compounds, 9.2% hits | AID 2315, 2010; in the data active means inhibition mostly above about 28%, no sharp cut-off; inactive means mostly below about 43%
Hits are given with their value; 0 = inactive; ? = inconclusive; - = no result given; [ ] = remark or other dose.

SMILES	FMDV inh	Sm TGR block	CHX counter	Shiga toxin inh
COc1cc([N+](=O)[O-])ccc1NC(=O)N1CCC2(CC1)Nc1cc(F)ccc1-n1cccc12	0	0	-	-
CCCCOc1ccc(C(=O)Nc2cccc(C)n2)cc1	0	0	43.2	73.6
CNc1ccc(/C=C(\C#N)C(=O)Nc2ccccn2)cc1[N+](=O)[O-]	0	0	0	0
Cc1nn(-c2ccccc2)c2nc(C3CC3)cc(C(=O)Nc3cccc(F)c3)c12	?	0	-	-
Cc1ccc(S(=O)(=O)N(C)C)cc1NC(=O)COC(=O)/C=C/c1ccc2c(c1)OCO2	0	0	17.2	0
CC(C)(C)c1ccc(C(=O)/C(C#N)=C/c2cccs2)cc1	0	0	33.4	73.2
C/C(=N\NC(=O)c1sccc1-n1cccc1)c1cccs1	0	0	0	54
CCOC(=O)C(=Cc1ccc(-c2ccsc2C(=O)OC)o1)C(=O)OCC	32µM	0	0	0
O=C(N/N=C/c1ccc2c(c1)OCO2)c1ccn(Cc2ccc(Cl)cc2)n1	0	0	0	0
O=C(CCc1nc2ccccc2s1)Nc1ccccc1	0	0	11	0
CC(C)OC(=O)c1c(NC(=O)C2CC=CCC2C(=O)O)sc2c1CCCCC2 (stereo unspecified)	0	0	0	0
C=CCOc1cccc(C2C(C(=O)c3ccco3)=C(O)C(=O)N2Cc2ccco2)c1 (stereo unspecified)	0	32µM	0	0
COC(=O)c1ccc(NC(=O)c2ccccc2N(C)S(=O)(=O)c2ccccc2)cc1	0	0	16	0
COc1ccc(NC(=O)c2cc3ccc(O)cc3o/c2=N\O)cc1	?	0	15.3	0
CCCCOc1ccc(C(=O)NCCS(=O)(=O)N2CCN(c3ccccc3OC)CC2)cc1	14.1µM	0	-	-
C/C(=N\OC(=O)Nc1ccc(Cl)cc1)c1ccc(F)c(F)c1	0	0	17	54
COc1ccc(NC(=O)C2CCN(S(=O)(=O)c3cn(C)cn3)CC2)cc1Cl	0	0	-	-
CCOc1ccc(N(CC(=O)Nc2ccc(C)cc2C)S(C)(=O)=O)cc1	0	0	0	0
COc1ccc(/C=C2\COc3ccccc3C2=O)cc1OC	0	?	45	65
COc1nccnc1NS(=O)(=O)c1ccc(NC(=S)NC(=O)c2cccnc2)cc1	0	20µM	0	0
CCOc1ccc(C(=O)CCN2CCCCCC2)cc1	0	0.316µM	0	0
Nc1nc2ccc(O)cc2s1	0	0	0	0
Cc1ccc(OCCSc2ncnc3nc[nH]c23)cc1	0	0	60.8	0
Cc1c(C(=O)NCCc2ccc(S(N)(=O)=O)cc2)sc2nc3n(c(=O)c12)CCCC3	0	0	-	-
Cc1noc(C)c1S(=O)(=O)N1CCCC(C(=O)Nc2ccc(C(C)C)cc2)C1 (stereo unspecified)	0	0	-	-
SMILES	FMDV inh	Sm TGR block	CHX counter	Shiga toxin inh
Cc1cccc(Nc2ccc([N+](=O)[O-])cc2C(=O)O)c1	0	0	28	0
NC(=S)Nc1cccc2cc3ccccc3cc12	0	0	43	78
CC(SC1=NCCS1)C(=O)Nc1nnc(-c2ccc(Br)cc2)s1 (stereo unspecified)	0	0	21	38
Cc1ccc(S(=O)(=O)N2C[C@]3(O)C[C@@H]4C(=O)N(c5ccccc5)C(=O)[C@@H]4C[C@]3(OC(=O)NC3CCCC3)C2)cc1	16µM	-	-	-
O=C1C(Nc2ccc(O)cc2)=C/C(=N/S(=O)(=O)c2cccs2)c2ccccc21	13µM	0	21	0
COCCN1Cc2cccc(C(=O)Nc3cc(C)cc(C)c3)c2C1=O	0	0	0	0
NC(=O)c1ccsc1N	-	6.3µM	0	0
COc1ccc(CN(C(=O)CSc2nnc(-c3c[nH]c4ccccc34)o2)c2ccc(F)cc2)cc1OC	?	0	41	51
Cc1cnc(-n2ncc(C(=O)N(C)CC3COCCO3)c2C2CC2)nc1-c1cccs1 (stereo unspecified)	0	-	-	-
O=C(Nc1ccc(F)c(F)c1)c1cccnc1	0	0[11.4 µM]	0	0
Cc1ccc(CNC(=O)c2ccc(N(C)C)cc2)cc1	0	0	22.7	60.5
Cc1cccc(C(=O)Nc2nnc(S(=O)(=O)N3c4ccccc4CC3C)s2)c1 (stereo unspecified)	0	0	-	-
CNC(=O)c1csc(-c2cccs2)n1	0	0	0	0
C/C(=N/Nc1ccc(C(=O)O)cc1)c1ccc(O)c(O)c1O	0	0	51	84
Cc1ccc2cn[nH]c2c1NC(=S)NC(=O)c1ccccc1	0	14µM	0	0
Cc1scc(C(=O)N/N=C/c2ccco2)c1C	0	?	29	53
COc1ccc2c(c1OC)C(=O)OC2Nc1nc(-c2ccc([N+](=O)[O-])cc2)cs1 (stereo unspecified)	0	0	15.6	56.4
CN(CC(=O)Nc1c(F)cccc1F)Cc1cccs1	0	0	14	0
CC(C)C(=O)OCC(=O)Nc1ccc(N=Nc2ccccc2)cc1	0	0	31	46
CCc1cccc(NC(=O)Cn2c(=O)n(Cc3ccccc3)c(=O)c3c2c2cc(OC)ccc2n3C)c1	0	0	-	-
COc1ccc(C2CC(=O)Nc3c2c(=O)n(C)c2nc4ccccc4n32)cc1 (stereo unspecified)	0	0	-	-
CN(Cc1ccon1)C(=O)CCc1nnc(CCCCc2ccccc2)o1	0	0	0	0
Cc1cccc(-c2nc(S(=O)(=O)c3ccccc3)c(N3CCN(c4ccccc4)CC3)o2)c1	0	0	-	-
Cc1ccc(S(=O)(=O)/N=C2/C=C(C3C(=O)CC(C)(C)CC3=O)C(=O)c3ccccc32)cc1	0	14µM	41	140
O=C(Cc1ccccc1)Nc1ccc(CN2CCOCC2)cc1	-	0	31	81
SMILES	FMDV inh	Sm TGR block	CHX counter	Shiga toxin inh
C=CCOc1ccc2ccccc2c1/C=N/O	0	0	0	0
Cc1cccc([C@H]2[C@@H]3C=CC(C)C[C@@H]3C(=O)N2Cc2ccccc2)c1 (stereo partly specified)	-	-	0	0
CCOCc1nnc(NC(=O)c2ccc(NC(C)=O)cc2)s1	0	-	0	0
CN1CCN(c2ncc3nc(-c4cccc(C#N)c4)c(=O)n(C[C@H]4CCCO4)c3n2)CC1	0	-	-	-
CN1C(=O)/C(=C\N2CCc3ccccc32)C(=O)NC1=S	0	?	13	0
CCOC(=O)c1cnc(Nc2nc3ccccc3o2)nc1CN1CCN(C)CC1	0	50.1µM	0	0
COc1ccccc1Nc1nnc(SCC(=O)N2CCCC2)s1	0	0	33	0
CC(=O)Nc1ccc(NC(=O)C/C(C)=N/NC(=O)c2cccc3ccccc23)cc1	0	0	0	0
Cc1c(C(=O)/C=C/N(C)C)nnn1-c1ccc(Cl)c(Cl)c1	0	0	0	0
O=C(Nc1ccc(CN2CCOCC2)cc1)c1ccc(Cl)cc1Cl	0	0	17	0
CCN(C(=S)Nc1cccnc1)c1ccccc1	0	25µM	0	0
N/C(=N\OS(=O)(=O)c1ccc(Cl)cc1)c1ccccn1	0	0	16.9	55.6
CN(Cc1c(C(=O)N/N=C/c2cccc(O)c2)nnn1-c1nonc1N)c1ccccc1	0	0	0	0
O=C(COc1ccc(Br)cc1)N1CCOCC1	0	0	0	0
CCCCCC(=O)NC(=S)Nc1cccc(C(C)=O)c1	0	?	22.6	32.3
COc1cccc(C(=O)c2c[nH]c(C(=O)NCc3ccco3)c2)c1	0	0	23	0

High-throughput results from PubChem.
